Laboratory results as given in PubChem BioAssay (Tox21).
“And” between values parts separate entries of the source, which are not always exact repeats. Equal values may be shown once. Results filed as inconclusive are left out. The source holds several records for some structures; these can differ, active in one and inactive in another. The source made the active and inactive calls. Unless noted, calls come from the whole dose curve; as a rule, active = well fitted curve in the direction sought with a large enough effect in the repeat runs; inconclusive = weak or mixed curves; inactive = no such curve, though single readings can be large; an effect the other way counts as inactive or inconclusive.

Assays:
[1] = qHTS assay to identify small molecule agonists of the RXR signaling pathway - cell viability counter screen (AID 1159529);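 note: HEK 293T cells carrying an RXR-alpha UAS beta-lactamase reporter; nearly all actives have a fitted effect of over 50% in size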
How it was run: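 Steps: seed RXR-alpha-UAS-bla HEK 293T cells in assay medium containing 2% charcoal-stripped FBS; incubate 5 hr; add compounds in DMSO; incubate 16 hr at 37 C; after the bla read, add CellTiter-Glo and read luminescence at 30 min.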

[2] = qHTS assay to identify small molecule antagonists of the retinoid acid receptor (RAR) signaling pathway - cell viability counter screen (AID 1159551); note: nearly all actives have a fitted effect of over 35% in size
How it was run: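 C3RL4 RARE-luciferase cells, 1,000/well, incubated overnight, then dosed with compound plus 1 uM retinol (final). After 6 hr at 37 C, viability read by CellTiter-Glo ATP luminescence following 30 min at room temperature.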

[3] = qHTS assay to identify small molecule antagonists of the retinoic acid receptor (RAR) signaling pathway (AID 1159552; note: nearly all actives have a fitted effect of over 50% in size)
How it was run: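 Retinol at 1 uM final stimulated RARE-luciferase expression in C3RL4 cells exposed to test compounds for 6 hr at 37 C. Reduced luminescence, read 30 min after detection reagent, indicated pathway antagonism.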

[4] = qHTS assay to identify small molecule antagonists of the estrogen related receptor (ERR) signaling pathway from Tox21 library - cell viability counter screen (AID 1224834); note: nearly all actives have a fitted effect of over 30% in size
How it was run: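 ERR reporter cells, 2,000 per well, rested 6 h, then exposed to compound in DMSO for 17.5 hours at 37 C. Viability read as fluorescence after 30 min with CellTiter-Fluor.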

[5] = molecular target: Luciferin 4-monooxygenase (Photinus pyralis) (UniProt P08659); test: qHTS assay to identify small molecule inhibitors of firefly luciferase (AID 1224835); note: nearly all actives have a fitted effect of over 25% in size; note: potency is the fitted concentration of half-maximal effect
How it was run: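 Biochemical qHTS: compounds run as interplate titrations against purified firefly enzyme, with D-luciferin and ATP each at its KM concentration. Light output recorded by CCD imaging.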

[6] = qHTS assay to identify small molecule agonists of the constitutive androstane receptor (CAR) signaling pathway - cell viability counter screen (AID 1224836); note: nearly all actives have a fitted effect of over 45% in size
How it was run: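 Cells were seeded and incubated 4 hrs. Compounds were added across 15 concentrations together with PK11195 at 0.75 uM final. Plates were incubated 23 hrs at 37 C. CellTiter-Fluor was added and fluorescence measured.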

[7] = qHTS assay to identify small molecule antagonists of the constitutive androstane receptor (CAR) signaling pathway - cell viability counter screen (AID 1224837); note: nearly all actives have a fitted effect of over 45% in size
How it was run: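 HepG2 cells stably carrying hCAR and CYP2B6-2.2kb reporter, stimulated with 50 nM CITCO and compounds at 15 concentrations for 23 h at 37 C. Viability measured by CellTiter-Fluor fluorescence.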

[8] = qHTS assay to identify small molecule antagonists of the estrogen related receptor signaling pathway with the pleiotropic PPARgamma coactivator (PGC) from Tox21 10K library - cell viability counter screen (AID 1224840; active = well fitted cell-killing curve with a large enough effect in the repeat runs, not every such curve was filed as active; note: nearly all actives have a fitted effect of over 40% in size)
How it was run: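 PGC/ERR cells (2,000/well) plated 6 h, then compound-treated for 17.5 h at 37 C. Viability measured by CellTiter-Fluor fluorescence after 30 min at 37 C, multiplexed with the pathway assay.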

[9] = qHTS assay to identify small molecule antagonists of the estrogen related receptor signaling pathway with the pleiotropic PPARgamma coactivator (PGC) from Tox21 10K library (AID 1224841; call rule not given here; note: actives are mostly falling curves and most rising ones were filed inactive; nearly all actives have a fitted effect of over 50% in size; note: potency is the fitted concentration of half-maximal effect)
How it was run: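 PGC/ERR cell line, 2,000 cells/well, pre-incubated 6 hours at 37 C, then exposed to compounds for 18 hours at 37 C; luciferase read with One-Glo luminescence after 30 min at room temperature.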

[10] = qHTS assay to identify small molecule agonists of the estrogen related receptor signaling pathway with the pleiotropic PPARgamma coactivator (PGC) from Tox21 10K library (AID 1224842); note: nearly all actives have a fitted effect of over 15% in size
How it was run: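 PGC/ERR reporter cell line, 2,000 cells per well, incubated 6 h at 37 C before 23 nL compound in DMSO was added. After 18 h at 37 C, One-Glo luminescence read following 30 min at room temperature.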

[11] = molecular target: Thyrotropin receptor (Homo sapiens) (UniProt P16473); test: qHTS assay to identify small molecule agonists of the thyroid stimulating hormone receptor (TSHR) signaling pathway (AID 1224843; calls by dose curve; note: nearly all actives have a fitted effect of over 45% in size)
How it was run: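 Steps: seed 800 TSHR-HEK293 cells per well; add test compound and hold 30 min at ambient temperature; dispense cAMP-d2 then anti-cAMP cryptate; incubate 1 h at ambient; measure fluorescence intensity.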

[12] = qHTS assay to identify small molecule agonists of the retinoic acid receptor (RAR) signaling pathway (AID 1159553); conditions: C3RL4 RARE luciferase reporter, agonist, 6 h; activation: at 73.3 µM (top of the series) unless noted
How it was run: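 C3RL4 RARE-luciferase cells were seeded at 1,000/well and grown overnight at 37 C, then exposed to compounds for 6 hr at 37 C, 5% CO2. Luciferase reagent was added and luminescence was read after 30 min at room temperature.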

[13] = molecular target: Nuclear receptor subfamily 1 group I member 3 (Homo sapiens) (UniProt Q14994); test: qHTS assay to identify small molecule antagonists of the constitutive androstane receptor (CAR) signaling pathway (AID 1224838); note: nearly all actives have a fitted effect of over 40% in size
How it was run: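 HepG2 cells stably carrying hCAR and a CYP2B6-2.2kb luciferase reporter, seeded 4 hrs before compound (15 concentrations). Stimulated with 50 nM CITCO for 24 hr at 37 C. ONE-Glo luminescence read after 30 min at room temperature.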

[14] = molecular target: Nuclear receptor subfamily 1 group I member 3 (Homo sapiens) (UniProt Q14994); test: qHTS assay to identify small molecule agonists of the constitutive androstane receptor (CAR) signaling pathway (AID 1224839); note: nearly all actives have a fitted effect of over 15% in size; note: potency is the fitted concentration of half-maximal effect
How it was run: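 Cells were plated and incubated 4 hrs, then dosed with compounds at 15 concentrations. PK11195 was added to 0.75 uM final. After 24 hrs at 37 C, luciferase luminescence was measured.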

[15] = qHTS assay to identify small molecule antagonists of the estrogen related receptor (ERR) signaling pathway - cell viability counter screen (AID 1224818)
How it was run: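 ERR cells, 2,000 per well, compound added after 6 h and incubated 17.5 h at 37 C. Viability read by CellTiter-Fluor fluorescence after a further 30 min at 37 C.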

[16] = qHTS assay to identify small molecule antagonists of the estrogen related receptor signaling pathway with the pleiotropic PPARgamma coactivator (PGC) cell viability counter screen (AID 1224822)
How it was run: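 PGC/ERR cells rested 6 h, then compound-treated 17.5 h at 37 C. CellTiter-Fluor added for 30 min at 37 C, viability measured by fluorescence intensity.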

Measured: Potency

Chain of Nuclear receptor subfamily 1 group I member 3 (Homo sapiens) (Q14994 whole entry, looked up): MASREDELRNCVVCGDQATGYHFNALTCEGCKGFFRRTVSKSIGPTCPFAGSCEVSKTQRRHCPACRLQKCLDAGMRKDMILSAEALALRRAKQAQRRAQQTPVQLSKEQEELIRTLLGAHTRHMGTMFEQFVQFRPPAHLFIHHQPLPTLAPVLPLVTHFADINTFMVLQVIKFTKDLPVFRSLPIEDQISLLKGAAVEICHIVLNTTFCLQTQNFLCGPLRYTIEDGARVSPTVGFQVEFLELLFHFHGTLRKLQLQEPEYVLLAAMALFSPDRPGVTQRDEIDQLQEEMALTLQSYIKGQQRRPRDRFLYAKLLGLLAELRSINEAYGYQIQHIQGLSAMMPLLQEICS
Chain of Thyrotropin receptor (Homo sapiens) (P16473 whole entry, looked up): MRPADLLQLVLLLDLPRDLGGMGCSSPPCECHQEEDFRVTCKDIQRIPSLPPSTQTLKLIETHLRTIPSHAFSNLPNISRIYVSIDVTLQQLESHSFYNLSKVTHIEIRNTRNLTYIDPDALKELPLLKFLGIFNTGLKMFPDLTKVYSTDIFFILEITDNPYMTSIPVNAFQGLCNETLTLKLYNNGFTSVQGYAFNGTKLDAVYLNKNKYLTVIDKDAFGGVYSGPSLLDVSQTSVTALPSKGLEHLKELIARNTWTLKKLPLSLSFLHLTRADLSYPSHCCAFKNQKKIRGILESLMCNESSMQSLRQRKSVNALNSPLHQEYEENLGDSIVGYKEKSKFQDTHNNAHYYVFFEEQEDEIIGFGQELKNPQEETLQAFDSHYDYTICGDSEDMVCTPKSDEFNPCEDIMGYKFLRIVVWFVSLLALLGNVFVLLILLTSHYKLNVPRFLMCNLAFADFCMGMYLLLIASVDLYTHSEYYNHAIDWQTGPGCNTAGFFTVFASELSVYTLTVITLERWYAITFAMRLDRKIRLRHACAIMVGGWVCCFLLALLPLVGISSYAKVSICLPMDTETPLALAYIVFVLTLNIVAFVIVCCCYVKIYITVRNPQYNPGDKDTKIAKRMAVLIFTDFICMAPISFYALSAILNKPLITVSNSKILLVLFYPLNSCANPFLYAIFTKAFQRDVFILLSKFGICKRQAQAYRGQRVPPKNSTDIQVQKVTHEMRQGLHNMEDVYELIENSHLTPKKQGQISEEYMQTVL
Chain of Luciferin 4-monooxygenase (Photinus pyralis) (P08659 whole entry, looked up): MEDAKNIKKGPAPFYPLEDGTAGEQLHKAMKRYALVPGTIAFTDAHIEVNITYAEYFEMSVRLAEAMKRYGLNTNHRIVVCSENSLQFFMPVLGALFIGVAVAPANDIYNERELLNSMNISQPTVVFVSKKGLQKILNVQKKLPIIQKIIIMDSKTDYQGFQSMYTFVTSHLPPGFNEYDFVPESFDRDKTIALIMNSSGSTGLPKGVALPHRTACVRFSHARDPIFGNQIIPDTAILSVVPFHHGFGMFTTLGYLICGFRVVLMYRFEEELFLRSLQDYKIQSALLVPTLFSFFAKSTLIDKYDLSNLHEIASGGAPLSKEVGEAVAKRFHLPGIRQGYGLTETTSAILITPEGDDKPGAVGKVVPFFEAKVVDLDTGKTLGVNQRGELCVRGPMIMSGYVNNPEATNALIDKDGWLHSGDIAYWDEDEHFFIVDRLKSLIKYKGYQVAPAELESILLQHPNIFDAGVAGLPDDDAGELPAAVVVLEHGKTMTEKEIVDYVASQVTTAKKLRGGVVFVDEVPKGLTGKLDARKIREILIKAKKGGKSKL

OCCNCCO
not listed: [12] | [13] | [14] | [15] | [16]
inactive: all other assays above

COC(=O)CC(=O)OC
not listed: [9] | [10] | [15] | [16]
inactive: all other assays above

CC(C)(C)c1cccc(C(C)(C)C)c1O
not listed: [5] | [9] | [10] | [12] | [15] | [16]
inactive: all other assays above

IC(I)I
active: [5] 35.5 µM and 35.6 µM
48.5 µM (active) and inactive: [9]
not listed: [13] | [14] | [15] | [16]
inactive: all other assays above

O=C(O)c1ccc(O)cc1
not listed: [12] | [15] | [16]
inactive: all other assays above

C=CCCCCCCCCCC
not listed: [9] | [10] | [11] | [15] | [16]
inactive: all other assays above

COCCOCCOCCO
not listed: [5] | [12] | [15] | [16]
inactive: all other assays above

FC(F)(F)C(Cl)Br (stereo not drawn)
not listed: [13] | [14] | [15] | [16]
inactive: all other assays above

Nc1cc([N+](=O)[O-])ccc1C(=O)O
not listed: [5] | [9] | [10] | [12] | [15] | [16]
inactive: all other assays above

C/C=C/C(=O)N(CC)c1ccccc1C
active: [14] 27.3 µM
not listed: [15] | [16]
inactive: all other assays above

CCCOCCO
not listed: [9] | [10] | [15] | [16]
inactive: all other assays above

O=C(O)c1cc(=O)[nH]c(=O)[nH]1
not listed: [12] | [13] | [14] | [15] | [16]
inactive: all other assays above

Cc1ccc(C)c(O)c1
not listed: [9] | [10] | [12] | [15] | [16]
inactive: all other assays above

CCOC(=O)C(C)Oc1ccc(Oc2cnc3cc(Cl)ccc3n2)cc1 (stereo not drawn)
not listed: [9] | [10] | [11] | [12] | [15] | [16]
inactive: all other assays above

Cc1ccc2c(c1)C(=O)OC2=O
inactive: [1] | [2] | [3] | [4] | [6] | [7] | [13] | [14] | [8]

C1COCCN1
not listed: [9] | [10] | [15] | [16]
inactive: all other assays above

CC(=O)OC(C)C
not listed: [9] | [10] | [13] | [14] | [15] | [16]
inactive: all other assays above

C=CC(C)(O)CCC=C(C)C (stereo not drawn)
not listed: [9] | [10] | [15] | [16]
inactive: all other assays above

CCc1cccc2c3c([nH]c12)C(CC)(CC(=O)O)OCC3 (stereo not drawn)
not listed: [9] | [10]
inactive: all other assays above
